Screening data deposited in PubChem BioAssay by National Center for Advancing Translational Sciences (NCATS).
The sample as a whole holds a higher share of hits than the screen did.
TbPYK inhibitor – T. brucei pyruvate kinase inhibition; TbPYK enzyme, Kinase-Glo Plus ATP luminescence, 45 min; AID 624173; Potency, µM (doses to about 76.8 µM), for inactives: at the highest dose activity, negative = inhibition, most hits filed as inhibitors; 410,000 compounds, 0.12% hits; active means well fitted curve in the direction sought with a large enough effect; inconclusive means small, poorly fitted or top-dose-only effect, or another doubt; inactive means no such curve, though single readings can be large; an effect the other way counts as inactive or inconclusive; further: potency means the concentration at half of the fitted maximal effect; on the % scale 0 is the no-effect control and ±100 the full control effect; nearly all actives have a fitted effect of over 50% in size
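Glycolytic pyruvate kinase of T. brucei was incubated with substrate, test compound and 130 uM ADP for 45 minutes at room temperature. Luminescent Kinase-Glo Plus signal was measured after 10 minutes.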
Shiga toxin inh – blocks Shiga toxin action in Vero cells | Vero cells, Shiga toxin protein synthesis inhibition reporter | inhibition, % at 38.7 µM | 290,000 compounds, 9.2% hits | AID 2315; in the data active means inhibition mostly above about 28%, no sharp cut-off; inactive means mostly below about 43%; further: 0% is about no effect
NS1 function inh – influenza NS1 inhibition; Potency, µM (titrated, usually from 46.1 µM), inactives show top-dose activity, positive = more growth; 270,000 compounds, 0.4% hits; AID 2326; further: potency means the concentration at half of the fitted maximal effect; actives are rising curves; nearly all actives have a fitted effect of over 50% in size
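In this qHTS, NS1 from influenza A is expressed in budding yeast, where it slows growth. Cells are switched from glucose to 2% galactose medium (pH 6.0, -URA), treated with compound, and growth recovery is read at OD600.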
SARS PLP yeast – inhibitors of SARS-CoV papain-like protease in yeast | S. cerevisiae expressing SARS-CoV PLpro, growth rescue | Potency, µM (highest dose often 32.9 µM), inactives show top-dose activity, positive = growth rescue, hits mostly activators | 330,000 compounds, 0.19% hits | AID 485353; further: potency means the concentration at half of the fitted maximal effect; 0% is about no effect; nearly all actives have a fitted effect of over 55% in size
CHX counter – affects cycloheximide protein synthesis inhibition readout, counter-screen. cell reporter, cycloheximide protein synthesis inhibition counterscreen. AID 2314. 300,000 compounds, 12% hits. max response, %; in the data active means max response mostly above about 13%, no sharp cut-off; inactive means mostly below about 14%; further: read at 38.3 µM for the half of the compounds with a filed dose; 0% is about no effect
LmPK inh – LmPK (Leishmania mexicana) enzyme inhibition | Q27686 | purified LmPK, Kinase-Glo ATP luminescence, 1 h | Potency, µM (top dose mostly 57.5 µM), without a hit: top-dose activity change, negative = inhibition, actives largely listed as inhibitors | 290,000 compounds, 0.37% hits | AID 1721; active means well fitted curve in the direction sought with a large enough effect; inconclusive means small, poorly fitted or top-dose-only effect, or another doubt; inactive means no such curve, though single readings can be large; an effect the other way counts as inactive or inconclusive; further: potency means the concentration at half of the fitted maximal effect; on the % scale 0 is the no-effect control and ±100 the full control effect
Target sequence (Q27686 whole entry, looked up): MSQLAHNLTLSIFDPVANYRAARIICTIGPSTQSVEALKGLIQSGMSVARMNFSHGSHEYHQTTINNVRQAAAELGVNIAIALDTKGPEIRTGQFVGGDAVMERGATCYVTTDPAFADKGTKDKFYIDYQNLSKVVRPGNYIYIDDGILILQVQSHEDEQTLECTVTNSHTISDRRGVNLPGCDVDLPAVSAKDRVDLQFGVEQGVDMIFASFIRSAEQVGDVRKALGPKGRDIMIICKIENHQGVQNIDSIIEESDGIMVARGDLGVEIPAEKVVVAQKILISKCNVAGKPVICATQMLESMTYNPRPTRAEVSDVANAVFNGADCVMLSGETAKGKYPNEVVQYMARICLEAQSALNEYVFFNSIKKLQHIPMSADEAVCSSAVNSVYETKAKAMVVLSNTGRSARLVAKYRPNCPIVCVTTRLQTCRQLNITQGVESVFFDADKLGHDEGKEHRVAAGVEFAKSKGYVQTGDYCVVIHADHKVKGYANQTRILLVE
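0.1 nM LmPK, 0.5 mM PEP, 0.1 mM ADP; 50 mM imidazole pH 7.2, 7 mM MgCl2, 50 mM KCl; 1 h RT. Kinase-Glo luminescence readout, normalized to no-enzyme (full inhibition) and uninhibited wells.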
* hit, by the source's call; ? = inconclusive; . = no result given; + = active, no number; [ ] = dose if it differs, or a comment. Unless noted, the call rests on the fitted dose curve.

SMILES	TbPYK inhibitor	Shiga toxin inh	NS1 function inh	SARS PLP yeast	CHX counter	LmPK inh
COC(=O)c1sc(-c2ccc(C(C)(C)C)cc2)cc1NC(=O)CCC(=O)O	-3.3%	64.4*	2.7%	-12.2%	27.4*	4.8%
Cc1c(NC(=O)c2ccc(-c3ccccc3)cc2)cccc1C(=O)O	-1.3%	65.9*	3.3%	-0.2%	35.1*	0.0%
Cc1ccc(-c2nc3cc(C)ccc3o2)cc1	1.3%	117.8*	-11.7%	-2.1%	33.3*	?
Cc1ccc(NC(=S)NNC(=O)c2nn(C)cc2Cl)cc1	-22.2%	14.6	-2.5%	-2.1%	19.3*	6.3%
CC(=O)Nc1ccc(-c2csc(Nc3ccccn3)n2)cc1	-8.7%	52.1*	1.1%	1.8%	48.3*	-1.9%
CN(Cc1cccc2cnccc12)C(=O)c1cc(COc2ccc(F)cc2Cl)on1	-3.3%	32.3	-11.7%	17.5%	22.8*	1.3%
O=[N+]([O-])c1cccnc1Sc1n[nH]c(-c2ccc(Cl)cc2)n1	5.1%	55.4*	-0.7%	0.2%	36.9*	10.1%
O=C(CSc1ncccc1-c1nc2ccccc2[nH]1)N1CCN(c2ccccc2F)CC1	-0.7%	54.3	?	-3.6%	55.9*	3.0%
CCCCN(C)C/C(O)=C(\C#N)c1nc(-c2ccccc2)cs1	0.0%	33.1*	-0.3%	-7.8%	12.2	3.9%
O=C(CC1NCCC[C@H]1O)Cn1cnc2cc(Br)c(Cl)cc2c1=O (some centres not stated)	3.0%	.	.	.	.	.
COc1cc(NC(=O)c2cc(-c3ccco3)on2)c(OC)cc1Cl	-3.9%	11.6	-13.5%	-1.7%	4.5	-1.5%
Cc1ccc2oc(-c3cccc(N)c3)nc2c1	-12.0%	57.9*	.	-9.8%	25.5*	-22.0%
Cc1ccc2nc(-c3cccc(S(=O)(=O)N(C)C)c3)cn2c1	3.4%	+	-6.0%	2.0%	53.9*	-0.3%
COc1ccccc1CN1CC(C(=O)N(C)Cc2nc(C)cs2)CCC1=O (configuration not stated)	-7.0%	38.6	7.6%	-0.9%	17.0*	-6.3%
CCOC(=O)Cc1csc(NC(=O)c2cc3c(s2)CCCC3)n1	-17.3%	38.5	1.5%	1.9%	20.1	2.3%
O=C(N[C@@H](Cc1ccccc1)C(=O)NC1CCCCC1)c1ccco1	2.3%	22.6*	10.2%	12.9%	14.0	-0.2%
Cc1ccc(Cl)cc1NC(=O)CSC1=Nc2ccccc2C2=NC(Cc3ccccc3)C(=O)N12 (configuration not stated)	-4.9%	.	.	.	.	.
CC(C)c1ccc(C(=O)N2CCOCC2c2cc(C(=O)Nc3ccccc3)no2)cc1 (configuration not stated)	3.9%	.	.	.	.	.
Nc1c2c(=O)oc(-c3ccccc3)cc2nn1-c1ccccc1	-4.3%	114.9*	-28.8%	-7.2%	37.9*	3.7%
CCN1C(C(=O)c2ccccc2)=C(OC(=O)c2ccccc2OC)c2ccccc2S1(=O)=O	-2.1%	.	.	.	.	.
Cc1ccc(Nc2nc(N)c3ccccc3n2)cc1Cl	0.8%	.	-14.6%	-2.7%	43.0*	-0.7%
Cc1ccc(CN(C(=O)c2ccccc2)c2ccccn2)o1	0.6%	.	.	.	.	.
CCn1c(SCC(=O)Nc2ncc(C(F)(F)F)cc2Cl)nnc1-c1cccc(C)c1	-10.3%	-13.2	2.8%	10.9%	-9.0	1.9%
Cc1cccc(-c2n[nH]c(=S)n2C)c1	?	-7.5	.	14.0%	-2.8	-3.8%
Cc1ccsc1C(=O)N/N=C/c1ccc2c(c1)OCO2	?	77.7*	-14.5%	-32.9%	41.9*	11.2µM*
SMILES	TbPYK inhibitor	Shiga toxin inh	NS1 function inh	SARS PLP yeast	CHX counter	LmPK inh
O=C(O)CSc1nnc(CSc2nc3ccccc3s2)n1-c1ccccc1	-29.2%	-12.4	3.7%	5.1%	0.6	-2.4%
CC(=O)Nc1ccc(NC(=O)CCCc2ccccc2)cc1	2.3%	24.3	9.5%	8.2%	30.8*	3.5%
Cc1cccc(C(=O)Nc2nnc(SCC(=O)Nc3ccc4c(c3)oc3ccccc34)s2)c1	-14.5%	15.3	1.9%	14.0%	-4.3	1.4%
CC(C)(/C=N/O)/[N+]([O-])=C/c1ccco1	2.6%	-6.7	5.3%	1.4%	20.1	1.1%
Cc1ccc(/C=C/S(=O)(=O)NCC(=O)OCC(=O)Nc2c(F)cccc2F)cc1	-4.6%	.	.	1.8%	.	.
Clc1cc(Cl)c(OCc2nc(-c3ccccn3)no2)cc1Cl	0.0%	125.4*	5.2%	-1.2%	47.4*	-0.1%
Cc1[nH]n(-c2ccccc2)c(=O)c1C=NCC1CCCO1 (configuration not stated)	-0.6%	49.2*	4.5%	-1.3%	22.5*	-1.9%
CC(=O)NC12CC3CC(C1)CC(C(=O)Nc1nc4ccc(F)cc4s1)(C3)C2	-5.0%	70.7*	9.6%	2.5%	45.0*	3.2%
O=C(CCCC[C@@H]1SC[C@H]2NC(=O)N[C@H]12)Nc1ccc(C(=O)O)cc1	.	-2.5	.	.	4.0	.
CCNc1nc(-c2ccc(Cl)cc2)cs1	0.1%	81.0*	-15.2%	0.8%	52.4*	-21.4%
Nc1ccc(Cc2ccc(N)c(O)c2)cc1O	-4.1%	43.5*	.	-3.6%	23.4	-6.9%
COc1cccc(OCc2cc(C(=O)NC(C)c3cnn(C)c3C)no2)c1 (configuration not stated)	12.6%	59.4*	9.2%	4.2%	26.9*	2.1%
O=C(CSc1nncc2ccccc12)Nc1ccc(C(=O)O)cc1	0.0%	6.1	1.5%	7.6%	21.5*	-8.4%
Cc1nn(-c2ccccc2)c(Cl)c1/C=N/NC(=O)c1ccccc1NS(=O)(=O)c1cccs1	-9.2%	10.9	2.0%	13.7%	5.7	-3.3%
COc1ccc(NC(=O)Cn2c(=O)n(CCCCCC(=O)NCc3ccc4c(c3)OCO4)c(=O)c3sccc32)cc1Cl	-2.9%	.	.	.	.	.
c1ccc2c(c1)NC1(CCCCC1)n1c-2nc2ccccc21	-1.3%	71.1	-39.6%	-3.5%	25.5*	3.3%
COc1ccc(OCc2cccc(C(=O)Nc3cc(C)on3)c2)cc1	-15.8%	+	-0.4%	3.6%	91.4*	-6.1%
Cc1cc(N)n(-c2ccccc2)n1	-9.6%	21.0	?	4.1%	13.2	-7.5%
COc1cccc(NC(=S)NC(=O)/C=C/c2ccco2)c1	-12.9%	57.9*	-6.3%	1.7%	31.0*	12.1%
C[C@]12CC[C@H]3C(=CCc4cc(O)ccc43)[C@@H]1CCC2=O	-11.1%	33.5	-24.5%	-15.8%	15.5*	-1.9%
COc1ccc(Nc2ncnc3nc[nH]c23)cc1OC	-0.3%	10.1	4.0%	-1.9%	1.2	-4.4%
C[C@@]12CC[C@H]3[C@H](CCC4=CC(=O)CC[C@H]43)[C@H]1CC[C@H]2OC1(O)C(=O)c2ccccc2C1=O	.	.	-2.6%	.	.	.
Cc1ccc(N(C(=O)Cc2cccs2)C(C(=O)NC2CCCCC2)c2ccccn2)cc1C (configuration not stated)	1.8%	32.4*	-24.5%	-26.3%	16.2	-6.8%
COc1cc(OC)cc(C(=O)NC(=S)N2C[C@H]3C[C@H](C2)c2cccc(=O)n2C3)c1	-9.0%	2.8	-4.5%	7.2%	-2.8	-0.6%
